Measurements as given in PubChem BioAssay (NCI).
The panel holds about 83,000 compounds, 20% with a hit somewhere; the sample as a whole holds those more often.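 In brief: 96-well plates, 48 h treatment, single concentration, percent growth endpoint.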 The source made the active and inactive calls.

These molecules were tested on COLO 205 colon (assay: NCI-60 one-dose screen, 48 h (100 = growth as untreated, 0 = no growth, -100 = all killed)). Conditions: 10 µM.
Protocol: Cells are grown in 96 well plates and exposed to the test compound for 48 hours. Compounds are tested at a single concentration, which is 10^-5 M for most compounds. The reported endpoint is percent growth (GI% or GIPRCNT), where numbers from 0 - 100% represent growth inhibition, and numbers from -100% - 0 represent cell death. For example, a value of 40 represents 60% growth inhibition. A value of 0 means no net growth occurred over the course of the experiment. A value of -40 indicates 40% of cells at the beginning of the experiment died by the end of the experiment. A value of -100 means all cells are dead at the end of the experiment.
NCI-60 Human Tumor Cell Lines Screen was performed using the standard one-dose NCI protocol, which is described in more detail at https://dtp.cancer.gov/discovery_development/nci-60/default.htm.
Compounds with GIPRCNT values below 10 were considered active. Activity score was based on GIPRCNT using the following formula: […]
Score is 0 for GIPRCNT values of 100 or above, 50 for GIPRCNT values of 0, and 100 for GIPRCNT values of -100.
For CC(=O)[C@H]1CC[C@H]2[C@@H]3CC[C@@H]4CC=C(C=O)C[C@]4(C)[C@H]3CC[C@]12C, the growth was 105% (inactive). For O=C(Nc1ccc(OS(=O)(=O)Cc2ccccc2)cc1)C12CC3CC(CC(C3)C1)C2, the growth was 27.4% (inactive). With COc1cc([C@@H]2c3cc4c(cc3[C@H](SC(=N)N)[C@H]3COC(=O)[C@H]23)OCO4)cc(OC)c1OC the growth was -67.2% (active). Cc1ccccc1[P+](Cc1ccccc1)(c1ccccc1)c1ccccc1 was tested, and the growth was -56% (active). In the case of O=C1/C(=C/c2cccs2)CCC/C1=C\c1cccs1, the growth is reported as 117% (inactive). COc1cc(C(c2c[nH]c3ccccc23)N2CCCC2)ccc1OCc1ccccc1 (stereo not given) was tested, and the growth was 104% (inactive). In the case of Cc1cc(/C=C2\SC(=Nc3ccccc3)N(C3CCCC3)C2=O)c(C)n1-c1ccc(Cl)cc1, the growth is reported as -94.5% (active). In the case of CN(C)CCCN1c2ccccc2Sc2ccc(C(F)(F)F)cc21, the growth is reported as -77.8% (active). Cc1cc(C#Cc2ccccc2)ccc1-n1c(/C=C/c2cc(O)ccc2O)nc2ccccc2c1=O was tested, and the growth was -65.9% (active). O=C(CSc1nnc(-c2ccc(Cl)cc2)o1)c1ccccc1 was tested, and the growth was 108% (inactive). In the case of COc1ccc(-c2nnc(COc3ccc(NC(=O)Nc4ccccc4)cc3F)o2)cc1, the growth is reported as 110% (inactive). For CC(C)OCc1cc(CN2CCN(c3cccc(Cl)c3)CC2)c(O)c2ncccc12, the growth was -43.1% (active). With CC(=O)CS(C)(=O)=O the growth was 106% (inactive). With CNC(=O)c1cc(Oc2ccc(NC(=O)Nc3ccc(Cl)c(OC(C)C)c3)c(F)c2)ccn1 the growth was 33.5% (inactive). COc1cccc(-c2nnc(COc3ccc(-c4nc5ccccc5[nH]4)cc3OC)o2)c1 was tested, and the growth was 85.4% (inactive). FC(F)(F)c1ccc(-c2cnc(Cl)nc2NCc2cc(C(F)(F)F)cc(C(F)(F)F)c2)cc1 was tested, and the growth was -51.1% (active). In the case of COc1cc2c3c(cccc3c1)C(=O)N(CCN1CCCC1)C2=O, the growth is reported as 4.92% (active). For O=C(NCCCl)c1cc(Cl)cc(Cl)c1, the growth was 112% (inactive). In the case of CCCCCCOc1ccc(/C=C/C(=O)c2ccc(B(O)O)cc2)cc1, the growth is reported as 103% (inactive). COc1cc(OC)cc(N2CCN(C(=O)Nc3nc4cc(F)ccc4nc3OC)CC2)c1 was tested, and the growth was -65.4% (active). In the case of CCN1CCOC1C(C)C (stereo not given), the growth is reported as 110% (inactive). In the case of COc1ccc2nc(-c3ccccc3)cc(C(C)=O)c2c1, the growth is reported as 110% (inactive). CC(=O)Oc1ccc(C2=Cc3ccc(OC(C)=O)cc3OC2C)cc1 (stereo not given) was tested, and the growth was 102% (inactive). In the case of CCOC(=O)CSC(=S)SCC(=O)OCC, the growth is reported as 127% (inactive). For Cc1ccc(S(=O)(=O)Oc2ccccc2-c2ccccc2)cc1, the growth was 8.93% (active). CCOC(=O)C(=O)Cc1cccnn1 was tested, and the growth was 102% (inactive). For N#C/C(=C/c1cc([N+](=O)[O-])ccc1Cl)C(N)=O, the growth was 117% (inactive). CCOC(=O)C(CCC1=NC(C)(C)CC(C)O1)C(=O)OCC (stereo not given) was tested, and the growth was 92% (inactive). CNC(=O)c1cc(Oc2ccc(NC(=O)Nc3ccc(Cl)c(OC4CCCCC4)c3)c(F)c2)ccn1 was tested, and the growth was 33.2% (inactive). In the case of FC(F)(F)c1ccc(-c2nc(-c3nc4cc(Cl)c(Cl)cc4[nH]3)c3ccccn23)cc1, the growth is reported as 87.1% (inactive). For COc1ccc(COC(=O)CC(C)C)cc1, the growth was 109% (inactive). For CCOC(=O)c1cc2c(n1Cc1cc(OC)cc(OC)c1)-c1oncc1CC2, the growth was 1.38% (active). CCCCC(CC#N)(CCC)CCC was tested, and the growth was 106% (inactive). In the case of CCOC(=S)Sc1ccc([N+](=O)[O-])cc1[N+](=O)[O-], the growth is reported as -13.1% (active). CCCCCCCCCCCCCCCCn1cc[n+](C)c1 was tested, and the growth was -46% (active). COc1ccc(-c2n/c(=C\c3c(O)[nH]c4ccccc34)cc3c2=Nc2ccccc2-3)cc1 was tested, and the growth was 35.9% (inactive). CCc1c(C)[nH]c(=O)c(C(N)=O)c1C#N was tested, and the growth was 110% (inactive). In the case of Nc1ccn([C@@H]2O[C@H](COP(=O)(O)O[C@@H]3C[C@H](n4cc(F)c(=O)[nH]c4=O)O[C@@H]3COP(=O)(O)O[C@@H]3C[C@H](n4cc(F)c(=O)[nH]c4=O)O[C@@H]3COP(=O)(O)O[C@@H]3C[C@H](n4cc(F)c(=O)[nH]c4=O)O[C@@H]3COP(=O)(O)O[C@@H]3C[C@H](n4cc(F)c(=O)[nH]c4=O)O[C@@H]3COP(=O)(O)O[C@@H]3C[C@H](n4cc(F)c(=O)[nH]c4=O)O[C@@H]3COP(=O)(O)O[C@@H]3C[C@H](n4cc(F)c(=O)[nH]c4=O)O[C@@H]3COP(=O)(O)O[C@@H]3C[C@H](n4cc(F)c(=O)[nH]c4=O)O[C@@H]3COP(=O)(O)O[C@@H]3C[C@H](n4cc(F)c(=O)[nH]c4=O)O[C@@H]3COP(=O)(O)O[C@@H]3C[C@H](n4cc(F)c(=O)[nH]c4=O)O[C@@H]3COP(=O)(O)O[C@@H]3C[C@H](n4cc(F)c(=O)[nH]c4=O)O[C@@H]3COP(=O)(O)OCCOCCOCCOCCOCCOCCO)[C@H](O)C2O)c(=O)n1 (stereo not given in full), the growth is reported as 36.9% (inactive). With Clc1cc(Cl)c(Cl)c(-c2nc(-c3cccnc3)cs2)c1 the growth was 57.1% (inactive). In the case of COc1ccccc1CNCCCN1C(=O)c2ccc3c4c(ccc(c24)C1=O)C(=O)N(CCCNCCNCCCN)C3=O, the growth is reported as -59.4% (active).
